Data published in ChEMBL document CHEMBL1157539, “Thousands of chemical starting points for antimalarial lead identification” (Nature, 2010).

Experiments:
Format in all cases: functional
Plasmodium falciparum [1] = experiment: GSK_TCMDC: Inhibition of Plasmodium falciparum 3D7 in whole red blood cells, using parasite LDH activity as an index of growth. Test compounds present at 2uM
Plasmodium falciparum [2] = experiment: GSK_TCMDC: Inhibition of Plasmodium falciparum Dd2 in whole red blood cells, using parasite LDH activity as an index of growth. Test compounds present at 2uM
HepG2 = experiment: GSK_TCMDC: Percent inhibition of human HepG2 cell line. Test compounds present at 10uM.

Compound	Inhibition (Plasmodium falciparum [1])	Inhibition (Plasmodium falciparum [2])	Inhibition (HepG2)
CN(C)S(=O)(=O)c1cc(-c2ccc3nccc(-c4cccc(S(N)(=O)=O)c4)c3c2)cnc1N	100%	98%	35%
COc1ccc(NC(=O)C2c3ccccc3C(=O)N(C3CCCC3)C2c2cccs2)cc1OC (stereo unspecified)	90%	96%	0%
O=S(=O)(c1cc2ccccc2s1)N(CCC(O)(C(F)(F)F)C(F)(F)F)Cc1cccc(O)c1	100%	99%	0%
O=C(CCn1c2ccccc2c2ccccc21)NN=Cc1ccco1	96%	0%	6%
O=C(Cc1cccc(Cl)c1)Nc1ccc(N2CCC(NCc3ccc4ncccc4c3)CC2)cc1	81%	8%	10%
CC(C)N1CCN(C(=O)c2ccc(CN(C)CCCN3CCN(c4cccc(Cl)c4Cl)CC3)s2)CC1.Cl	94%	35%	74%
Cc1nc(-c2cccc(NCc3ccccc3)c2)[nH]c1C.Cl	100%	48%	16%
O=C(O)C(F)(F)F.O=[N+]([O-])c1cccc(CNC2CCN(Cc3ccc(-c4ccccc4)cc3)CC2)c1	100%	96%	25%
CCCCc1ccc(-c2nc(NC(=O)Nc3[nH]c(-c4ccccc4)nc3C(=O)OCC)c(C(=O)OCC)[nH]2)cc1	95%	26%	0%
CC[C@H](C)CNC(=O)c1ccnc(-c2ccc(CN3CCC(N4CCCC4)CC3)cc2)c1.O=C(O)C(F)(F)F	99%	84%	13%
O=C(O)C(F)(F)F.OCCN1CCN(Cc2cccc(-c3cccc(-c4nc5cc(F)ccc5[nH]4)c3)c2)CC1	100%	99%	41%
COc1ccc2nccc([C@@H](O)CNCCCN(C)CCOc3cc(F)cc(F)c3)c2c1.O=C(O)C(=O)O	99%	58%	11%
COC(=O)Nc1nc2cc3c(cc2s1)OCCO3	99%	0%	0%
O=C(O)CCSSc1cccc[n+]1[O-]	95%	0%	100%
O=C(O)C[C@H](NC(=O)c1cc(-c2ccc3c(c2)OCO3)no1)C(=O)O.O=C(O)C[C@H](NC(=O)c1conc1-c1ccc2c(c1)OCO2)C(=O)O	98%	0%	0%
CN1CCN(CC(=O)Nc2cccc(-c3cccc(-c4nc5cc(F)ccc5[nH]4)c3)c2)CC1	100%	98%	16%
CC(C)(CN1CCCC1)CN(Cc1ccc(-c2ccc(C(F)(F)F)cc2)cc1)C(=O)Cn1c(CCc2cccc(F)c2F)nc(=O)c2ccccc21.O=C(O)C(O)C(O)C(=O)O	97%	64%	57%
CCOC(=O)CCCCOc1c(OC)cc(Cc2cnc(N)nc2N)cc1OC	95%	0%	0%
Oc1cccc(-c2cnc3ccc(NCc4ccc(F)cc4)nn23)c1	91%	66%	0%
O=C(Nc1ccc2c(c1)CCN2C1CCN(Cc2cccc(F)c2F)C1)c1ccco1 (stereo unspecified)	87%	90%	0%
COCCCNC(=N)c1ccc(NC(=O)c2ccc(C(=O)Nc3ccc(C(=N)NCCCOC)cc3)cc2)cc1.Cl	100%	99%	33%
CC1(C)NC(N)=NC(=N)N1OCc1ccc2ccccc2c1CON1C(=N)N=C(N)NC1(C)C	96%	12%	8%
CN1CCC[C@@H](Oc2cc3c(cc2Br)CCN3C(=O)Nc2ccc(-c3ccncc3)c(Cl)c2)C1	99%	64%	26%
CN(C)CCOc1cc(NC(=O)Nc2ccc(-c3ccncc3)c(Cl)c2)ccc1I	100%	100%	43%
CN1CCC(NCc2ccc(S(=O)(=O)Nc3ccc(Oc4cccc(Cl)c4)cc3)cc2)CC1.O=C(O)C(F)(F)F	99%	5%	47%
CC(C)[C@@H](NC(=O)NC1CCC(CCN2C3CCC2CC(OC(=O)C(CO)c2ccccc2)C3)CC1)C(O)(c1ccccc1)c1ccccc1 (stereo partly specified)	96%	56%	19%
Cc1ccc(Nc2nccc(N(C)c3ccc4c(c3)nc(NC(=O)Cc3ccc(Cl)c(Cl)c3)n4C)n2)cc1S(N)(=O)=O.O=C(O)C(F)(F)F	94%	60%	71%
